Reference: PubChem BioAssay AID1159580 (chemical genetic matrix, 2015)
Several values for one entry are separate records, joined by “and”; a condition that tells them apart may be missing. Identical values can stand only once. In all, about 5,500 compounds went through this assay and about 2,000 (36%) were called active. Inconclusive results (about 18%) are left out. No stated cut-off is given here; in the data, active means normalized growth mostly below about 0.91 (no sharp cut-off); inconclusive means no clear call, values can overlap the other calls; inactive means mostly above about 0.92. Some of the results follow.

Assay: chemical genetic growth profiling, strain panel (AID 1159580);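 further: tested at 20 µM; growth read once vehicle control cultures reached saturation at 30 °C; 1 = growth at the plate median or of vehicle wells; lower values mean less growth of the strain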
Settings: S. cerevisiae deletion strains, growth OD

Measured: normalized growth

COC(=O)[C@H]1[C@H]2C[C@H]3c4[nH]c5cc(OC)ccc5c4CCN3C[C@H]2C[C@@H](OC(=O)c2cc(OC)c(OC)c(OC)c2)[C@@H]1OC
inactive: locus YAL021C, strain ccr4, hits give low values 0.989 | locus YAL026C, strain drs2, hits give low values 1.02 | locus YAL030W, strain snc1, hits give low values 1.01 | locus YBL061C, strain skt5, hits give low values 1.02 | locus YBR009C, strain hhf1, hits give low values 0.996 | locus YBR021W, strain FUR4, hits give low values 0.998 | locus YBR023C, strain chs3, hits give low values 1.01 | locus YBR171W, strain sec66, hits give low values 1.02 | locus YBR229C, strain ROT2, hits give low values 1 | locus YBR231C, strain swc5, hits give low values 1.01 | locus YBR279W, strain paf1, hits give low values 1.01 | locus YCL011C, strain gbp2, hits give low values 1.01 | locus YCL016C, strain dcc1, hits give low values 1.01 | locus YCL029C, strain bik1, hits give low values 0.971 | locus YCL061C, strain MRC1, hits give low values 1.01 | locus YCL069W, strain vba3, hits give low values 1.01 | locus YCR088W, strain abp1, hits give low values 1.01 | locus YDL005C, strain med2, hits give low values 1.01 | locus YDL035C, strain GPR1, hits give low values 1.05 | locus YDL040C, strain nat1, hits give low values 1.01 | locus YDL074C, strain BRE1, hits give low values 0.976 | locus YDL101C, strain DUN1, hits give low values 0.986 | locus YDL185W, strain tfp1, hits give low values 0.966 | locus YDL192W, strain arf1, hits give low values 1.02 | locus YDR001C, strain nth1, hits give low values 1.01 | locus YDR069C, strain doa4, hits give low values 1 | locus YDR101C, strain arx1, hits give low values 0.977 | locus YDR137W, strain rgp1, hits give low values 1.03 | locus YDR159W, strain sac3, hits give low values 1.02 | locus YDR162C, strain NBP2, hits give low values 1.02 | locus YDR195W, strain ref2 1 | locus YDR297W, strain sur2, hits give low values 1.01 | locus YDR318W, strain mcm21, hits give low values 0.992 | locus YDR334W, strain swr1, hits give low values 1.02 | locus YDR335W, strain msn5, hits give low values 1.02 | locus YDR388W, hits give low values 0.983 | locus YDR392W, strain spt3, hits give low values 0.925 | locus YDR502C, strain sam2, hits give low values 0.929 | locus YEL003W, strain gim4, hits give low values 1.02 | locus YEL037C, strain rad23, hits give low values 1.02 | locus YEL061C, strain CIN8 (second series), hits give low values 1.01 | locus YEL061C, strain CIN8, hits give low values 1 | locus YER015W, strain faa2, hits give low values 1 | locus YER016W, strain bim1, hits give low values 1.01 | locus YER110C, hits give low values 0.975 | locus YER111C, strain swi4, hits give low values 1.01 | locus YER155C, strain BEM2 (second series), hits give low values 0.975 | locus YER155C, strain BEM2, hits give low values 1 | locus YER167W, strain BCK2, hits give low values 1.01 | locus YFR010W, strain ubp6, hits give low values 1.01 | locus YGL078C, strain dbp3, hits give low values 1.02 | locus YGL086W, strain mad1, hits give low values 0.999 | locus YGL167C, strain pmr1, hits give low values 1.02 | locus YGL173C, strain kem1, hits give low values 1.02 | locus YGL227W, strain vid30, hits give low values 1.01 | locus YGL240W, strain doc1, hits give low values 0.997 | locus YGL248W, strain PDE1, hits give low values 0.987 | locus YGL253W, strain hxk2, hits give low values 1.02 | locus YGR135W, strain pre9, hits give low values 1 | locus YGR252W, strain gcn5, hits give low values 1.06 | locus YHR013C, strain ard1, hits give low values 0.995 | locus YHR027C, strain rpn1, hits give low values 1.02 | locus YHR030C, strain SLT2, hits give low values 1.01 and 0.978 | locus YHR079C, strain IRE1 (second series), hits give low values 0.982 | locus YHR079C, strain IRE1, hits give low values 0.968 | locus YHR094C, strain hxt1, hits give low values 0.993 | locus YHR129C, strain ARP1, hits give low values 1 | locus YHR142W, strain chs7, hits give low values 1.01 | locus YHR200W, strain rpn10, hits give low values 0.992 | locus YIL066C, strain RNR3, hits give low values 1.01 | locus YIL073C, strain SPO22, hits give low values 0.923 | locus YIL125W, strain kgd1, hits give low values 1.02 | locus YIR030C, strain dcg1, hits give low values 0.994 | locus YJL092W, strain hpr5, hits give low values 1.01 | locus YJL095W, strain BCK1 (second series), hits give low values 1.01 | locus YJL095W, strain BCK1, hits give low values 0.958 and 0.964 | locus YJL115W, strain asf1, hits give low values 1.01 | locus YJL129C, strain trk1, hits give low values 1 | locus YJL134W, strain LCB3, hits give low values 0.996 | locus YJL154C, strain vps35, hits give low values 1 | locus YJL164C, strain tpk1, hits give low values 1 | locus YJL166W, strain qcr8, hits give low values 0.987 | locus YJL168C, strain set2, hits give low values 0.991 | locus YJL187C, strain SWE1 (second series), hits give low values 0.979 | locus YJL187C, strain SWE1, hits give low values 1.01 | locus YJR043C, strain POL32, hits give low values 1.07 | locus YJR066W, strain TOR1, hits give low values 0.92 | locus YJR075W, strain HOC1, hits give low values 0.982
